Among the data in PubChem BioAssay (NCATS) are Potency values, retold here.

Inconclusive results are not listed. Entries that show only a call come without a potency. Activity calls are given as the source filed them. The call rests on the fitted dose curve; in most records, active means well fitted inhibition curve with a large enough effect; inconclusive means small, poorly fitted or top-dose-only effect; inactive means flat fitted curve, though single readings scatter.
Potency means the concentration at half of the fitted maximal effect.

A short description of this test: qHTS to identify inhibitors of the type 1 interferon - major histocompatibility complex class I in skeletal muscle: primary screen against the NCATS Pharmaceutical Collection (AID 1347407).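 Further: luminescence of HiBiT knocked into endogenous HLA-B as interferon-induced MHC class I level.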 As to conditions: human skeletal muscle cells, IFN-b-induced MHC-I HiBiT luminescence, 24 h; series mostly up to 45.9 µM. The method in brief: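 A qHTS format is used: 8-point, 1:5 compound series with 46 uM top final concentration, applied alongside 4 ng/ml IFN-beta to HLA-B*08:01-HiBiT knock-in myoblasts. Luminescence is measured after 24 h treatment.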
(qHTS replaces the single test concentration by a dilution series.)
`Oc1cccc2[nH]ccc12`: the Potency entry was “inactive”.

Regarding `CC(=O)Nc1ccc(S(=O)(=O)Nc2cc(C)on2)cc1`, the Potency result was “inactive”.

For the molecule `CCOC(=O)OCC/C(SC(=O)OCC)=C(\C)N(C=O)Cc1cnc(C)nc1N`, the Potency result is “inactive”.

In the case of `CCC(=O)O[C@]1(C(=O)COC)[C@@H](C)C[C@H]2[C@@H]3CCC4=CC(=O)C=C[C@]4(C)C3(F)[C@@H](O)C[C@@]21C` (stereo partly drawn), the Potency entry was “inactive”.

Turning to `CCCCCCCCCCCCCCCC[N+](C)(C)Cc1ccccc1`, the Potency is 23.6 µM (active).

As to `OCCOCCN1CCN(C(c2ccccc2)c2ccc(Cl)cc2)CC1` (stereo not drawn), the Potency entry was “inactive”.

Take `CCOC(=O)O[C@]1(C(=O)OCCl)CC[C@H]2[C@@H]3CCC4=CC(=O)C=C[C@]4(C)[C@H]3[C@@H](O)C[C@@]21C`: the Potency result was “inactive”.

`CN(C(=O)C(Cl)Cl)c1ccc(OC(=O)c2ccco2)cc1`: the Potency result is “inactive”.

With `Cc1oc(-c2ccccc2)nc1CCC(=O)c1ccc(CC2SC(=O)NC2=O)cc1` (stereo not drawn), the Potency result was “inactive”.

Regarding `CCCCCOc1ccc(C2SC(=O)NC2=O)cc1OCC` (stereo not drawn), the Potency result was “inactive”.

Regarding `COc1ccc(OC(=O)N(CC(=O)O)Cc2ccc(OCCc3nc(-c4ccccc4)oc3C)cc2)cc1`, the Potency entry was “inactive”.

As to `C#CC(C)(CC)OC(=O)c1ccccc1C(=O)O` (stereo not drawn), the Potency entry was “inactive”.

Regarding `Cc1cc(O)c2c(O)c3c(O)cccc3cc2c1`, the Potency result was “inactive”.

Consider `COC(=O)[C@H]1[C@H]2C[C@@H]3c4[nH]c5cc(OC)ccc5c4CCN3C[C@H]2C[C@@H](OC(=O)/C=C/c2ccc(O)c(OC)c2)[C@@H]1OC`, for which the Potency result was “inactive”.

For `CCc1cccc2c(CCO)c[nH]c12`, the Potency result was “inactive”.

For the molecule `COc1ccc2cc(C=O)ccc2c1`, the Potency entry was “inactive”.

As for `CN1CCN(N)CC1`, the Potency result is “inactive”.

For the molecule `CC(COc1ccccc1)NN` (stereo not drawn), the Potency entry is “inactive”.
